Bioassay records (PubChem)
CHX counter: counter-screen for Shiga toxin inhibitors: cycloheximide protein synthesis inhibition | cell reporter, cycloheximide protein synthesis inhibition counterscreen | 300,000 compounds, 12% hits | AID 2314 | max response, %; in the data active = max response mostly above about 13%, no sharp cut-off; inactive = mostly below about 14%; also: read at 38.3 µM for the half of the compounds with a filed dose; 0% is about no effect
Shiga toxin inh: blocks Shiga toxin action in Vero cells | Vero cells, Shiga toxin protein synthesis inhibition reporter | inhibition, % at 38.7 µM | 290,000 compounds, 9.2% hits; in the data active = inhibition mostly above about 28%, no sharp cut-off; inactive = mostly below about 43%; also: 0% is about no effect
Pf growth 48h: inhibits P. falciparum growth in the first generation, 48 h. P. falciparum luciferase growth in erythrocytes, 48 h. Potency, µM (top dose mostly 28.7 µM), for inactives: top-dose activity change, negative = inhibition, hits mostly inhibitors. 310,000 compounds, 5.9% hits. AID 504832; also: potency is read from the fitted curve at half-maximal effect; % is scaled to controls: 0 for no effect and ±100 for the full control effect
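Luciferase-expressing parasites in RBCs, 2% Hct / 0.1% parasitemia final; RPMI 1640 + 0.5% Albumax; 37 C, 5% CO2, one generation; luminescence read-out, lower signal = inhibition.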
HCV inhibitor: blocks hepatitis C virus. Huh7.5.1 HCVcc-Cre infection, luciferase reporter, 44 h. Potency, µM (doses to about 41.8 µM), inactives show at the top dose activity change, negative = inhibition, actives largely listed as inhibitors. 340,000 compounds, 3.4% hits. AID 651820; also: potency is read from the fitted curve at half-maximal effect; % is scaled to controls: 0 for no effect and ±100 for the full control effect
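Antiviral activity was scored by luciferase reporter output from cells infected with HCVcc-Cre (~0.5 moi) in presence of compound, 44 h infection period, cells seeded 1,000/well 4 h prior.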
Pf growth 96h: P. falciparum growth inhibition at 96 hours | P. falciparum luciferase reporter growth, 96 h | 320,000 compounds, 6.9% hits | AID 504834 | Potency, µM (titrated, usually from 28.7 µM), without a hit: top-dose activity change, negative = inhibition, actives largely listed as inhibitors; also: potency is read from the fitted curve at half-maximal effect; % is scaled to controls: 0 for no effect and ±100 for the full control effect
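Compounds incubated with erythrocytes infected by luciferase-expressing P. falciparum (2% hematocrit, 0.05% parasitemia final) for 96 hours, 37 C in 5% CO2. Growth inhibition scored as decreased luciferase luminescence.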
AMA1 RON2 block: inhibitors of Plasmodium falciparum AMA1-RON2 interaction; AlphaScreen AMA1-biotinylated RON2 peptide binding; Potency, µM (titrated, usually from 58.2 µM), for inactives: at the highest dose activity change, negative = inhibition, usual class: inhibitors; 360,000 compounds, 0.2% hits; AID 720542;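 also: potency is read from the fitted curve at half-maximal effect; 0% = vehicle wells and -100% = peptide control; nearly all actives have a fitted effect of over 45% in size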
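AMA1 (3D7) with his tag at 25 nM final met compounds first, then biotinylated RON2 peptide at 25 nM; detection used donor plus acceptor beads, 10 µg/mL apiece, read by AlphaScreen after 30 min at room temperature.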
* = called active by the depositor; i = inactive; ? = inconclusive; · = no result shown; [ ] = dose if it differs, or a comment. Only some compounds are listed: those with a hit (about 21% of all), similar ones and a draw of the others. Unless noted, calls follow the shape of the dose curve; as a rule, active = well fitted curve in the direction sought with a large enough effect; inconclusive = small, poorly fitted or top-dose-only effect, or another doubt; inactive = no such curve, though single readings can be large; an effect the other way counts as inactive or inconclusive.

SMILES	CHX counter	Shiga toxin inh	Pf growth 48h	HCV inhibitor	Pf growth 96h	AMA1 RON2 block
CN(CC(=O)Nc1cccc(S(=O)(=O)N(C)C)c1)Cc1ccccc1	23*	28	-16%	0%	-22%	5%
Cc1ccc(SC(C)c2nc(-c3ccccc3)no2)cc1 (stereo not drawn)	23*	44	-3%	11%	-17%	?
O=C1/C(=C/c2cccc([N+](=O)[O-])c2)N2CCC1CC2	7	7	-7%	4%	277%	-27%
COc1ccc2ccccc2c1CN1CCN(C(=O)c2ccco2)CC1	-3	-11	6.6µM*	?	11%	-27%
Cc1cccn2c(=O)c(C=O)c(Cl)nc12	9	-4	-10%	?	17%	0%
CC(C)(C)NC(=O)CN1CCC(O)(c2ccc3c(c2)OCO3)CC1	-5	-5	0%	10%	-3%	0%
COc1cccc(N(CC(=O)N2CCCCCC2)S(C)(=O)=O)c1	-3	-3	-1%	16%	?	0%
COc1ccccc1-c1noc(-c2ccccc2C(=O)Nc2ccccc2)n1	-5	-7	2%	?	-17%	0%
Cc1ccc(C2CC(c3cccs3)=NN2C(=O)CSc2nc(=O)n3ccc(C)cc3n2)cc1 (stereo not drawn)	·	·	8.3µM*	-9%	?	·
O=C(Nc1nnc(-c2ccco2)o1)c1cccc(N2C(=O)CCC2=O)c1	22	99*	18%	5%	62%	42%
Cc1cc2oc(=O)c3c(c2cc1OC(=O)c1ccco1)CCCC3	-2	-15	23%	6%	42%	3%
O=C(NN1CCOCC1)NC12CC3CC(CC(C3)C1)C2	0	11	?	22%	?	-3%
CC(C)(C)NC(=O)CCCCCCCC(=O)NC(C)(C)C	-6	-3	4%	11%	-18%	14%
Nc1c2c(nc3cccc(Cl)c13)N(c1ccccc1)CC2	2	3	17%	-3%	7.4µM*	6%
COc1ccc2cc(/C(C)=N/NC(=O)c3cc(-c4cccnc4)nc4ccccc34)ccc2c1	-1	-6	-1%	?	?	25%
CCc1nc(SCc2ccc([N+](=O)[O-])cc2)n[nH]1	36*	76*	58%	1%	?	-6%
CC(=O)c1c(N2CCOCC2)nc2ccc(Cl)cc2c1-c1ccccc1	-1	-8	?	?	-17%	-19%
O=C(NNc1cc(Br)c(O)c(Br)c1)c1ccccc1	6	-8	26%	23%	-23%	-11%
Cc1nc(CNC(=O)c2cc(COc3c(F)cccc3F)on2)cs1	12	39	12%	1%	7%	23%
CS(=O)(=O)N1CCN(c2ccc(C(=O)NC34CC5CC(CC(C5)C3)C4)cc2[N+](=O)[O-])CC1	-4	-10	?	14%	?	-5%
Cc1cc(C)n(CC(=O)NC2CCCCC2C)c(=O)c1C#N (stereo not drawn)	·	·	?	3%	-1%	4%
COc1ccc(NC(=O)c2ccc3c(c2)OCCO3)cc1OC	22*	62*	216%	7%	14%	-17%
CCC(=O)Nc1ccc(C(=O)n2ccc(C)n2)cc1	7	15	14%	15%	·	20%
O=C1CC(c2nc3ccccc3[nH]2)CN1c1cccc(C(F)(F)F)c1 (stereo not drawn)	-3	-12	2%	-27%	?	-2%
O=C(NCc1cccnc1)c1cc(C2CCCN(C(=O)c3cccs3)C2)on1 (stereo not drawn)	·	·	·	·	·	-6%
SMILES	CHX counter	Shiga toxin inh	Pf growth 48h	HCV inhibitor	Pf growth 96h	AMA1 RON2 block
COc1cc(NC(=O)Cc2c(C(=O)O)n(C)c3ccccc23)cc(OC)c1OC	-1	-8	13%	1%	-21%	6%
O=C(Nc1cccc2cccnc12)c1ccc2c(c1)OCCO2	67*	115*	·	-10%	40%	8%
COC(=O)c1sc(NC(=O)C(C)C)c(C(=O)OC)c1C	40*	16	9%	-22%	?	1%
CC(=O)Nc1ccc2nc(NC(=O)COc3ccccc3C)sc2c1	50*	35	21%	-16%	?	8%
O=C(COC(=O)c1ccc(O)cc1O)NC1CC1	·	·	-1%	2%	?	0%
CSc1ncccc1C(=O)OCc1ccccc1	31*	87*	26%	0%	5%	42%
COCC(=O)NC1CCN(CC(=O)Nc2ccc(OC)cc2[N+](=O)[O-])CC1	-2	-6	-9%	-4%	?	0%
CCCS(=O)(=O)N1CCCC(C(=O)N2CCCCC2)C1 (stereo not drawn)	-4	-18	-5%[0.00184 µM]	1%	0%	-2%
CCN1C(=O)[C@H]2[C@@H](c3ccc(-c4ccc(OC)cc4)cc3)N3CCCC[C@@]3(C(=O)OC)[C@H]2C1=O	·	·	15µM*	?	?	-13%
CC(CCc1ccccc1)NCC(O)COc1ccccc1 (stereo not drawn)	-1	-11	5.2µM*	?	?	-4%
COc1ccc(C2CC(C)(c3ccc(OC)cc3)Nc3ccccc3N2)cc1 (stereo not drawn)	53*	108*	?	?	?	?
CC(C)CNC(=O)c1c(N)n(Cc2ccc3c(c2)OCO3)c2nc3ccccc3nc12	-7	-8	6.6µM*	15%	·	31%
Brc1ccc2nc(N3CCN(c4ccccc4)CC3)sc2c1	47*	156*	230%	2%	260%	-20%
Cc1ccccc1N(CC(=O)NCC1CCCO1)C(=O)CCC(=O)Nc1nccs1 (stereo not drawn)	-4	14	5%	-1%	0%	-1%
O=C1/C(=C/c2ccc([N+](=O)[O-])cc2)CCc2ccccc21	71*	127*	265%	·	210%	·
COC(=O)c1sccc1NC(=O)Nc1ccc(C(C)=O)cc1	45*	53*	51%	1%	259%	-4%
Cc1nn(C)c(C)c1CNC(=O)Nc1ccc2c(c1)OCO2	37*	65*	109%	15%	-1%	-24%
CC(C)N(C(=O)COC(=O)Cn1cnc2ccccc21)c1ccccc1	·	·	35%	10%	13%	0%
CCc1ccc(OCC(=O)Nc2nnc(C3CCCC3)s2)cc1	0	-2	-11%	18%	-10%	14%
C=CCNc1nc(Nc2ccc(OC)cc2)nc(OCC)n1	-3	-18	8%	?	·	-2%
Cc1cc(C)c([N+](=O)[O-])cc1NC(=O)CCSc1ccccc1Cl	-1	14	?	?	?	6%
O=C(Nc1cc(Sc2ccccn2)cc([N+](=O)[O-])c1)c1ccc(Cl)cc1	21*	57	?	10µM*	?	-21%
CCn1c(-c2cc(-c3ccc(C)cc3)nc3ccccc23)n[nH]c1=S	16*	21	?	14%	17µM*	38%
COc1ccsc1C(=O)Nc1ccc(F)cc1F	30*	31	35%	-13%	35%	-12%
